Measured values taken from PubChem BioAssay (EPA / NIEHS).
Activity calls are given as the source filed them. The calls were made as follows: active = hit-call score of the fitted dose curve at least 0.9, where 1 is the maximum; inactive = score below 0.9.

What was measured:
Conditions in all cases: mRNA level, 48 h; actives raise or lower the signal
HGF (gene 3082) = assay: LTEA_HepaRG_HGF: Life Technologies and Expression Analysis (LTEA) Assay for Hepatocyte Growth Facto (HGF) using HepaRG (AID 2283505)
How it was run: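 Differentiated human HepaRG cells in serum-free induction medium were exposed in duplicate for 48 h to eight concentrations (top 100 uM, half-log steps, 0.5% DMSO). HGF mRNA was quantified by qRT-PCR, normalized to ACTB, GAPDH and POLR2A.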

[1] = read-out: Insulin Like Growth Factor 1 (IGF1), IGF1 (gene 3479); assay: LTEA_HepaRG_IGF1: Life Technologies and Expression Analysis (LTEA) Assay for Insulin Like Growth Factor 1 (IGF1) using HepaRG (AID 2283506)
How it was run: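 HepaRG, plated 48 h, then switched to serum-free induction media; test chemical 8-pt half-log from 100 uM (0.5% DMSO), duplicate, 48 h. Lysis in RLT, TaqMan qRT-PCR, norm. ACTB/GAPDH/POLR2A. Bidirectional fit vs DMSO.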

[2] = read-out: Intercellular Adhesion Molecule 1 (ICAM1), ICAM1 (gene 3383); assay: LTEA_HepaRG_ICAM1: Life Technologies and Expression Analysis (LTEA) Assay for Intercellular Adhesion Molecule 1 (ICAM1) using HepaRG (AID 2283507)
How it was run: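 Differentiated HepaRG cells in serum-free induction medium were exposed in duplicate for 48 h to eight half-log concentrations up to 100 uM in 0.5% DMSO. Transcript levels were measured by qRT-PCR normalized to ACTB, GAPDH and POLR2A; bidirectional fits relative to DMSO.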

[3] = read-out: Insulin-like growth factor-binding protein 1 (IGFBP1), IGFBP1 (gene 3484); assay: LTEA_HepaRG_IGFBP1: Life Technologies and Expression Analysis (LTEA) Assay for Insulin-like growth factor-binding protein 1 (IGFBP1) using HepaRG (AID 2283508)
How it was run: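 Differentiated human HepaRG cells in serum-free induction medium were exposed in duplicate for 48 h to eight concentrations, top 100 uM with half-log dilutions, in 0.5% DMSO. Transcript levels came from qRT-PCR normalised to ACTB, GAPDH and POLR2A, fitted bidirectionally against DMSO.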

[4] = read-out: Interleukin 6 Receptor (IL6R), IL6R (gene 3570); assay: LTEA_HepaRG_IL6R: Life Technologies and Expression Analysis (LTEA) Assay for Interleukin 6 Receptor (IL6R) using HepaRG (AID 2283510);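 as to AC50: TaqMan qRT-PCR signal normalized to ACTB GAPDH and POLR2A housekeeping genes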
How it was run: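 Readout is IL6R transcript level by TaqMan qRT-PCR, normalized to three housekeeping genes and fitted bidirectionally against 0.5% DMSO controls. Human HepaRG cells received chemicals for 48 h in serum-free induction medium, highest concentration 100 uM.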

[5] = read-out: Potassium channel subfamily K member 1 (KCNK1), KCNK1 (gene 3775); assay: LTEA_HepaRG_KCNK1: Life Technologies and Expression Analysis (LTEA) Assay for Potassium channel subfamily K member 1 (KCNK1) using HepaRG (AID 2283511)
How it was run: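 Gain or loss of KCNK1 mRNA is the read-out, quantified by qRT-PCR against three housekeeping genes after 48 h chemical treatment of human HepaRG liver cells. Concentrations ran from 100 uM downward in half-log steps, vehicle 0.5% DMSO.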

[6] = read-out: JUN Transcription Factor, JUN (gene 3725); assay: LTEA_HepaRG_JUN: Life Technologies and Expression Analysis (LTEA) Assay for JUN Transcription Factor using HepaRG (AID 2283513)
How it was run: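 Cells plated 48 h, medium switched to serum-free induction medium, then dosed 48 h (100 uM top, half-log dilutions, 0.5% DMSO). RNA isolated; JUN measured by qRT-PCR against three housekeeping genes; gain or loss fitted relative to DMSO.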

[7] = read-out: Lipase C (LIPC), LIPC (gene 3990); assay: LTEA_HepaRG_LIPC: Life Technologies and Expression Analysis (LTEA) Assay for Lipase C (LIPC) using HepaRG (AID 2283514)
How it was run: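 Read-out is LIPC transcript level by TaqMan qRT-PCR, normalized to three housekeeping genes, after 48 h chemical treatment of human HepaRG liver cells. Curves span eight concentrations topping at 100 uM; activity in either direction scored relative to 0.5% DMSO.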

[8] = read-out: Keratin 19 (KRT19), KRT19 (gene 3880); assay: LTEA_HepaRG_KRT19: Life Technologies and Expression Analysis (LTEA) Assay for Keratin 19 (KRT19) using HepaRG (AID 2283512)
How it was run: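 Differentiated human HepaRG cells, plated 48 h, were exposed in duplicate for 48 h in serum-free induction medium to eight half-log concentrations up to 100 uM in 0.5% DMSO. KRT19 mRNA was quantified by qRT-PCR, normalized to ACTB, GAPDH and POLR2A, and fitted bidirectionally versus DMSO.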

Measured: AC50

CCC(C)(CC)c1cc(NC(=O)c2c(OC)cccc2OC)on1
active: [1] 1.79 µM | [3] 50 µM
not listed: [8]
inactive: all other assays above

CCOP(=S)(OCC)SCSC(C)(C)C
not listed: [8]
inactive: all other assays above

C[C@]12CCC(=O)C=C1CC[C@@H]1[C@@H]2CC[C@@]2(C)[C@H]1CC[C@]2(C)O
active: [1] 11.3 µM | [7] 81.7 µM
not listed: [8]
inactive: all other assays above

CO/C=C(/C(=O)OC)c1ccccc1COc1cccc(C(F)(F)F)n1
active: HGF (gene 3082) 50 µM | [1] 5.31 µM | [2] 8.33 µM | [3] 8.19 µM | [5] 27.8 µM | [8] 12.4 µM | [6] 50 µM | [7] 22.6 µM
inactive: [4]

CCCCCCOC(=O)c1ccccc1C(=O)OCCCCCC
not listed: [8]
inactive: all other assays above

CCCCCCCCCC[N+](C)(C)CCCCCCCCCC
inactive: [4] | [7]
active: HGF (gene 3082) 50 µM | [1] 67.7 µM | [2] 94.5 µM | [3] 81.6 µM | [6] 90.5 µM

CN(C)c1nc(=O)n(C2CCCCC2)c(=O)n1C
active: [2] 5.44 µM | [7] 12 µM
not listed: [8]
inactive: all other assays above

C=CC(=O)NCNC(=O)C=C
active: [1] 50 µM
not listed: [8]
inactive: all other assays above

O=C(O)C(F)(F)C(F)(F)C(F)(F)C(F)(F)C(F)(F)C(F)(F)C(F)(F)C(F)(F)C(F)(F)F
active: HGF (gene 3082) 89.8 µM | [1] 31.2 µM | [2] 22.7 µM | [3] 27.9 µM | [6] 50 µM | [7] 21.1 µM
inactive: [4] | [5] | [8]

N#Cc1ccc(N(CC(N)=O)CC(F)(F)F)cc1C(F)(F)F
not listed: [8]
inactive: all other assays above

CC(C)(O)C(=O)Nc1ccc([N+](=O)[O-])c(C(F)(F)F)c1
active: HGF (gene 3082) 0.0291 µM | [1] 0.0443 µM | [2] 0.0402 µM | [3] 0.0432 µM | [5] 0.052 µM | [6] 0.0328 µM | [7] 0.0399 µM
inactive: [4]

Oc1c(Cl)c(Cl)c(Cl)c(Cl)c1Cl
active: [1] 6.52 µM | [3] 7.05 µM | [4] 5.66 µM | [5] 34.5 µM | [7] 4.24 µM
inactive: HGF (gene 3082) | [2] | [6]

CCC(C)c1cc([N+](=O)[O-])cc([N+](=O)[O-])c1O (stereo not drawn)
inactive: [2] | [4] | [6]
active: HGF (gene 3082) 2.87 µM | [1] 1.24 µM | [3] 4.09 µM | [5] 27.5 µM | [7] 1.83 µM

ClC1=C(Cl)[C@]2(Cl)[C@@H]3[C@H]4C[C@H]([C@@H]5O[C@H]45)[C@@H]3[C@@]1(Cl)C2(Cl)Cl
active: [1] 5.52 µM | [2] 9.92 µM | [4] 9.92 µM | [7] 50 µM
inactive: all other assays above

Cc1cc(O)ccc1Cl
inactive: all assays above

CCCCCCCCOC(=O)c1ccccc1C(=O)OCCCCCCCC
not listed: [8]
inactive: all other assays above

C[C@]12CCC(=O)C=C1CC[C@@H]1[C@@H]2CC[C@]2(C)C(=O)CC[C@@H]12
active: [1] 50 µM
not listed: [7] | [8]
inactive: all other assays above
